Results filed as inconclusive are left out. Entries that show only a call come without a potency. Activity calls are given as the source filed them. Calls follow the shape of the dose curve; as a rule, active = well fitted inhibition curve with a large enough effect in the repeat runs; inconclusive = weak or mixed curves, or effect the other way; inactive = no such curve, though single readings can be large or run the other way.
Assay: qHTS assay to identify small molecule antagonists of the retinoic acid receptor (RAR) signaling pathway (AID 1159552; also: nearly all actives have a fitted effect of over 50% in size)
Conditions: C3RL4 RARE luciferase reporter, retinol-stimulated, 6 h; series mostly up to 92.4 µM
From the text: National Center for Advancing Translational Sciences [NCATS]
NIH Chemical Genomics Center [NCGC]
U.S. Environmental Protection Agency [EPA]
National Institutes of Environmental Health Sciences [NIEHS]
National Toxicology Program [NTP]
U.S. Food and Drug Administration [FDA]
All-trans Retinoic acid (atRA) is the potent natural metabolite of retinol and plays an important role in normal embryonic development and maintenance of cellular phenotype in adult animals. atRA is the activating ligand for the retinoic acid receptors (RARs) which form heterodimers with retinoid X receptors (RXRs) on the retinoic acid response element (RARE). Through activation of the RAR/RXRs nuclear receptors, atRA regulates the transcription of a large number of protein-coding genes and regulatory RNAs. Intracellular levels of atRA are controlled by the retinol signaling pathway (RSP) that regulates the biosynthesis and catabolism of atRA to maintain physiological levels. Chemicals that interfere with the RSP can cause abnormal intracellular levels of atRA and therefore are potential developmental toxicants. To assess compounds for the potential adverse effect on embryonic development through interfering with retinol signaling, a cell-based RARE luciferase reporter gene assay was used. C3RL4 cell line (OARSA/CFSAN/FDA, Laurel, MD) was used to screen Tox21 10K compound library for identifying inhibitors of the RSP.
Tox21 Assay Protocol Summary:
C3RL4 cells were seeded at 1,000/well in 4 uL of assay medium into white solid 1,536-well tissue culture plates (Greiner Bio-One North America Inc. Monroe, NC) using a Multidrop Combi (Thermo Scientific, Waltham, MA) dispenser. After incubation at 37 C and 5% CO2 for an overnight, 23 nL of compounds dissolved in DMSO, positive control or DMSO only were transferred by a Pintool station (Kalypsys, San Diego, CA). One ul of 1 uM (final concentration) of Retinol was added right after the compound addition by using a Flying Reagent Dispenser (FRD) (Aurora Discovery, San Diego, CA). After 6 hr incubation at 37 C and 5% CO2, 5 uL of Amplite Luciferase reagent (AAT Bioquest Inc. Sunnyvale, CA) was added to each assay plate using an FRD. Luminescence was quantified on a ViewLux plate reader (PerkinElmer, Waltham, MA) after 30 min incubation at room temperature.
Potency is read from the fitted curve at half-maximal effect.

Structure (SMILES) | Potency | activity, negative = inhibition
O=C(O)Cc1cc(I)c(Oc2ccc(O)c(I)c2)c(I)c1 | inactive | 
COCCOCCOCCOCCOC | inactive | 
CCN(CC)CCOC(=O)C1(c2ccccc2)CCCC1 | inactive | 
C1=Cc2ccccc2C1 | inactive | 
CC(C)NCC(O)c1cc(O)cc(O)c1 (stereo not given) | inactive | 
CC(C)(Oc1ccc(Cl)cc1)C(=O)OCCCOC(=O)C(C)(C)Oc1ccc(Cl)cc1 | inactive | 
CC(C)CCCC(C)CCO (stereo not given) | inactive | 
Cc1ccc(C(=O)C(C)CN2CCCCC2)cc1 (stereo not given) | inactive | 
CCOc1cc(OCC)c(C(=O)CCC(=O)O)cc1OCC | inactive | 
CCN(CC)C(C)CN1c2ccccc2Sc2ccccc21 (stereo not given) | inactive | 
COc1ccc([C@@H]2Sc3ccccc3N(CCN(C)C)C(=O)[C@@H]2OC(C)=O)cc1 | inactive | 
CC(C(=O)O)c1ccc(-c2ccccc2)c(F)c1 (stereo not given) | inactive | 
CCOC(=O)C1=NN(c2ccccc2)C(=O)C1 | inactive | 
CC(O)C1CCCCC1 (stereo not given) | inactive | 
CC(Cc1cccc(C(F)(F)F)c1)NCCOC(=O)c1ccccc1 (stereo not given) | inactive | 
CC(C)(C)C1CCCCC1O (stereo not given) | inactive | 
CC(C)(C)c1cc(CCC(=O)OCC(COC(=O)CCc2cc(C(C)(C)C)c(O)c(C(C)(C)C)c2)(COC(=O)CCc2cc(C(C)(C)C)c(O)c(C(C)(C)C)c2)COC(=O)CCc2cc(C(C)(C)C)c(O)c(C(C)(C)C)c2)cc(C(C)(C)C)c1O | inactive | 
CCCCCCCCCO | inactive | 
CCCC(=O)OCC | inactive | 
CCOC(=O)[C@H](CCc1ccccc1)N[C@H]1CCc2ccccc2N(CC(=O)O)C1=O | 29.8 µM (active) | 

Structure (SMILES) | Potency | activity, negative = inhibition
CC1=CC(=O)/C(=C(/C)O)C(=O)O1 | inactive | 
CCCCCc1ccc(N)cc1 | inactive | 
C[C@H](CCC(=O)O)[C@H]1CC[C@H]2[C@@H]3[C@H](O)C[C@@H]4C[C@H](O)CC[C@]4(C)[C@H]3CC[C@]12C | inactive | 
O=C1[C@H](CC[C@H](O)c2ccc(F)cc2)[C@@H](c2ccc(O)cc2)N1c1ccc(F)cc1 | inactive | 
CCCCCCOC(=O)CCC | inactive | 
CCOc1ccc2[nH]cc(C(=O)NCc3ccccc3)c(=O)c2n1 | inactive | 
O=C1Nc2cc(Cl)ccc2Oc2ccccc21 | inactive | 
O=C(O)/C=C/c1cnc[nH]1 | inactive | 
OCCC1CCCCN1 (stereo not given) | inactive | 
NC[C@H]1O[C@H](O[C@H]2[C@H](O)[C@@H](O[C@H]3O[C@H](CO)[C@@H](O)[C@H](N)[C@H]3O)[C@H](N)C[C@@H]2N)[C@H](O)[C@@H](O)[C@@H]1O |  | 7.6% [at 8.39 µM] (inactive)
CC(=O)N(O)CCCCCNC(=O)CCC(=O)N(O)CCCCCNC(=O)CCC(=O)N(O)CCCCCN | inactive | 
NC(N)=NN=C(/C=C/c1ccc([N+](=O)[O-])o1)/C=C/c1ccc([N+](=O)[O-])o1 | 7.5 µM (active) | 
N#CCc1cccc(C(F)(F)F)c1 | inactive | 
CCN(CCO)CCCC(C)Nc1ccnc2cc(Cl)ccc12 (stereo not given) |  | -1.6% [at 8.39 µM] (inactive)
O=C(/C=C/c1ccc(O)c(O)c1)O[C@@H]1C[C@](O)(C(=O)O)C[C@@H](O)[C@H]1O | inactive | 
COC(Cc1ccccc1)OC | inactive | 
O=CNc1ccccc1 | inactive | 
C[C@@H](C1=C(CCN(C)C)Cc2ccccc21)c1ccccn1 | inactive | 
C=CCCCCCC | inactive | 
Nc1nc(N)c2nc(CNc3ccc(C(=O)N[C@@H](CCC(=O)O)C(=O)O)cc3)cnc2n1 | inactive | 

— PubChem BioAssay (Tox21)
